The text below walks through data of PubChem BioAssay (EPA / NIEHS).

Structures are written as SMILES. Activity calls are given as the source filed them. How the source made its calls: active means hit-call score of the fitted dose curve at least 0.9, where 1 is the maximum; inactive means score below 0.9.

Tumor necrosis factor (Homo sapiens), sequence (P01375 whole entry, looked up): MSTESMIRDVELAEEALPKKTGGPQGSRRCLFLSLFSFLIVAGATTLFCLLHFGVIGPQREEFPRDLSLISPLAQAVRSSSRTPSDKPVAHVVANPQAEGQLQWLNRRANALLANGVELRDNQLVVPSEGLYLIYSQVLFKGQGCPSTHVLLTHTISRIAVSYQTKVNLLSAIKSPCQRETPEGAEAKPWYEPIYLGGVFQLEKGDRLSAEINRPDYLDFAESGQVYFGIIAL

Read-out in one assay: Tumor necrosis factor (Homo sapiens) (UniProt P01375)
The assay is described as follows: BSK_LPS_TNFa: BioMAP Diversity Plus: LPS Assay for Tumour Necrosis Factor alpha (TNFa) Biomarker Activity (AID 2283085).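 On AC50: TNFa protein level quantified by ELISA in the co-culture.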 Particulars: primary human HUVEC with PBMC; actives raise or lower the signal. The procedure, abridged:
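ELISA-based TNFa endpoint in a human endothelial–PBMC co-culture sampled 24 h post-exposure. Curves were fitted in both directions using DMSO as baseline of activity.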
With `O=C(O)COc1nc(Cl)c(Cl)cc1Cl`, the AC50 is 27.8 µM (active).
As to `N#Cc1nn(-c2c(Cl)cc(C(F)(F)F)cc2Cl)c(N)c1S(=O)C(F)(F)F` (stereo unspecified), the AC50 was 5.27 µM (active).
Same read-out and setting: as for `CC(C)Oc1cc(-n2nc(C(C)(C)C)oc2=O)c(Cl)cc1Cl`, the figure is 35.7 µM (active).
`CCOP(=S)(OCC)SCn1c(=O)oc2cc(Cl)ccc21`: the AC50 is 12 µM (active).
Take `CCCC1COC(Cn2cncn2)(c2ccc(Cl)cc2Cl)O1` (stereo unspecified): the result was inactive.
For the molecule `COC(=O)C=C(C)OP(=O)(OC)OC`, the outcome was inactive.
As to `CCNc1nc(Cl)nc(NCC)n1`, the AC50 was 8.37 µM (active).
In the case of `COc1ccc(C(c2ccc(OC)cc2)C(Cl)(Cl)Cl)cc1`, the concentration at half-maximal activity (AC50) was 12.2 µM (active).
Take `CCOC(=O)C(Cl)Cc1cc(-n2nc(C)n(C(F)F)c2=O)c(F)cc1Cl` (stereo unspecified): the outcome was inactive.
With `CCc1nn(C)c(C(=O)NCc2ccc(C(C)(C)C)cc2)c1Cl`, the AC50 is 20.8 µM (active).
`N#CC(CCc1ccc(Cl)cc1)(Cn1cncn1)c1ccccc1` (stereo unspecified): the result was inactive.
In the case of `CN(C)C(=S)SSC(=S)N(C)C`, the AC50 is 13.8 µM (active).
With `CNC(=S)S`, the AC50 is 7.49 µM (active).
Take `CON(C)C(=O)Nc1ccc(Cl)c(Cl)c1`: the outcome was inactive.
Consider `Cc1ccc(-c2c(Cl)nc(C#N)n2S(=O)(=O)N(C)C)cc1`, for which the outcome was inactive.
Take `COc1nc(NC(C)C)nc(NC(C)C)n1`: the AC50 was 9.63 µM (active).
For the molecule `CC(C)(C)c1ccc(CSc2cnn(C(C)(C)C)c(=O)c2Cl)cc1`, the outcome was inactive.
`COC(=O)N(OC)c1ccccc1COc1ccn(-c2ccc(Cl)cc2)n1`: the AC50 is 9.8 µM (active).
Consider `N#Cc1cc(Br)c(O)c(Br)c1`, for which the outcome was inactive.
For `COP(=S)(OC)Oc1nc(Cl)c(Cl)cc1Cl`, the half-maximal activity concentration (AC50) is 27.8 µM (active).
Regarding `CCCCNC(=O)n1c(NC(=O)OC)nc2ccccc21`, the result was inactive.
On to `CC(Oc1ccc(Cl)cc1Cl)C(=O)O` (stereo unspecified), for which the result was inactive.
On to `O=C(Nc1ccccc1)Nc1ccnc(Cl)c1`, for which the AC50 was 31.1 µM (active).
As for `CC1=C(C(=O)Nc2ccccc2)SCCO1`, the outcome was inactive.
Turning to `CCOc1cc(Oc2ccc(C(F)(F)F)cc2Cl)ccc1[N+](=O)[O-]`, the result was inactive.
With `Fc1ccc(Oc2ccnc3cc(Cl)cc(Cl)c23)cc1`, the AC50 is 20 µM (active).
On to `CCCCC(CC)COC(=O)c1ccccc1C(=O)OCC(CC)CCCC` (stereo unspecified), for which the AC50 was 12.3 µM (active).

Read-out in a further assay: Vascular cell adhesion molecule 1 (VCAM1), VCAM1 (gene 7412)
The assay is described as follows: BSK_LPS_VCAM1: BioMAP Diversity Plus: LPS Assay for Vascular cell adhesion molecule 1 (VCAM1) Biomarker Activity (AID 2283086). The settings on record: primary human HUVEC with PBMC; actives raise or lower the signal. The gist of the method:
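Measured by ELISA: VCAM-1 in LPS-activated HUVEC/PBMC co-cultures 24 h after treatment. Values reflect bidirectional fitting with DMSO as baseline.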
On to `O=C(O)COc1nc(Cl)c(Cl)cc1Cl`, for which the result was inactive.
Regarding `N#Cc1nn(-c2c(Cl)cc(C(F)(F)F)cc2Cl)c(N)c1S(=O)C(F)(F)F` (stereo unspecified), the AC50 is 31.2 µM (active).
Same read-out and setting: the figure for `CC(C)Oc1cc(-n2nc(C(C)(C)C)oc2=O)c(Cl)cc1Cl` is 31.7 µM (active); for `CCOP(=S)(OCC)SCn1c(=O)oc2cc(Cl)ccc21` it is 13.9 µM (active).
On to `CCCC1COC(Cn2cncn2)(c2ccc(Cl)cc2Cl)O1` (stereo unspecified), for which the result was inactive.
Regarding `COC(=O)C=C(C)OP(=O)(OC)OC`, the result was inactive.
As for `CCNc1nc(Cl)nc(NCC)n1`, the result was inactive.
Take `COc1ccc(C(c2ccc(OC)cc2)C(Cl)(Cl)Cl)cc1`: the concentration at half-maximal activity (AC50) was 20 µM (active).
Turning to `CCOC(=O)C(Cl)Cc1cc(-n2nc(C)n(C(F)F)c2=O)c(F)cc1Cl` (stereo unspecified), the outcome was inactive.
With `CCc1nn(C)c(C(=O)NCc2ccc(C(C)(C)C)cc2)c1Cl`, the AC50 was 19.4 µM (active).
Take `N#CC(CCc1ccc(Cl)cc1)(Cn1cncn1)c1ccccc1` (stereo unspecified): the result was inactive.
Consider `CN(C)C(=S)SSC(=S)N(C)C`, for which the AC50 was 24.6 µM (active).
Take `CNC(=S)S`: the AC50 is 12.4 µM (active).
Take `CON(C)C(=O)Nc1ccc(Cl)c(Cl)c1`: the outcome was inactive.
In the case of `Cc1ccc(-c2c(Cl)nc(C#N)n2S(=O)(=O)N(C)C)cc1`, the AC50 is 34 µM (active).
Turning to `COc1nc(NC(C)C)nc(NC(C)C)n1`, the result was inactive.
Turning to `CC(C)(C)c1ccc(CSc2cnn(C(C)(C)C)c(=O)c2Cl)cc1`, the half-maximal activity concentration (AC50) was 15.8 µM (active).
For `COC(=O)N(OC)c1ccccc1COc1ccn(-c2ccc(Cl)cc2)n1`, the AC50 was 13 µM (active).
Take `N#Cc1cc(Br)c(O)c(Br)c1`: the result was inactive.
With `COP(=S)(OC)Oc1nc(Cl)c(Cl)cc1Cl`, the AC50 was 26.4 µM (active).
For the molecule `CCCCNC(=O)n1c(NC(=O)OC)nc2ccccc21`, the AC50 was 22.6 µM (active).
On to `CC(Oc1ccc(Cl)cc1Cl)C(=O)O` (stereo unspecified), for which the outcome was inactive.
As for `O=C(Nc1ccccc1)Nc1ccnc(Cl)c1`, the outcome was inactive.
Same read-out and setting: the entry for `CC1=C(C(=O)Nc2ccccc2)SCCO1` is “inactive”.
The same measure, in the same setting: the entry for `CCOc1cc(Oc2ccc(C(F)(F)F)cc2Cl)ccc1[N+](=O)[O-]` is “inactive”.
In the case of `Fc1ccc(Oc2ccnc3cc(Cl)cc(Cl)c23)cc1`, the AC50 is 23.2 µM (active).
On to `CCCCC(CC)COC(=O)c1ccccc1C(=O)OCC(CC)CCCC` (stereo unspecified), for which the outcome was inactive.

Read-out in another assay: CD38, CD38 (gene 952)
Briefly: BSK_SAg_CD38: BioMAP Diversity Plus: SAg Assay for CD38 Biomarker Activity (AID 2283087). The settings on record: primary human HUVEC with PBMC; actives raise or lower the signal. The gist of the method:
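Measures CD38 on a human endothelial/PBMC co-culture driven by SEB and TSST-1, 24 h after compound exposure, using ELISA with fluorescence detection; DMSO defines baseline for bidirectional curve fitting.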
`O=C(O)COc1nc(Cl)c(Cl)cc1Cl`: the outcome was inactive.
On to `N#Cc1nn(-c2c(Cl)cc(C(F)(F)F)cc2Cl)c(N)c1S(=O)C(F)(F)F` (stereo unspecified), for which the half-maximal activity concentration (AC50) is 29.7 µM (active).
For the molecule `CC(C)Oc1cc(-n2nc(C(C)(C)C)oc2=O)c(Cl)cc1Cl`, the AC50 is 28.7 µM (active).
Turning to `CCOP(=S)(OCC)SCn1c(=O)oc2cc(Cl)ccc21`, the AC50 is 30.4 µM (active).
As for `CCCC1COC(Cn2cncn2)(c2ccc(Cl)cc2Cl)O1` (stereo unspecified), the result was inactive.
Still for that read-out and setting: the entry for `COC(=O)C=C(C)OP(=O)(OC)OC` is “inactive”; for `CCNc1nc(Cl)nc(NCC)n1` it is “inactive”.
Consider `COc1ccc(C(c2ccc(OC)cc2)C(Cl)(Cl)Cl)cc1`, for which the AC50 was 14.9 µM (active).
For the molecule `CCOC(=O)C(Cl)Cc1cc(-n2nc(C)n(C(F)F)c2=O)c(F)cc1Cl` (stereo unspecified), the outcome was inactive.
Take `CCc1nn(C)c(C(=O)NCc2ccc(C(C)(C)C)cc2)c1Cl`: the AC50 is 15.8 µM (active).
As for `N#CC(CCc1ccc(Cl)cc1)(Cn1cncn1)c1ccccc1` (stereo unspecified), the result was inactive.
Turning to `CN(C)C(=S)SSC(=S)N(C)C`, the AC50 was 26.8 µM (active).
In the case of `CNC(=S)S`, the AC50 is 13.7 µM (active).
As for `CON(C)C(=O)Nc1ccc(Cl)c(Cl)c1`, the result was inactive.
Consider `Cc1ccc(-c2c(Cl)nc(C#N)n2S(=O)(=O)N(C)C)cc1`, for which the AC50 was 22.5 µM (active).
With `COc1nc(NC(C)C)nc(NC(C)C)n1`, the result was inactive.
Turning to `CC(C)(C)c1ccc(CSc2cnn(C(C)(C)C)c(=O)c2Cl)cc1`, the AC50 is 2.4 µM (active).
On the same count and under the same terms, as for `COC(=O)N(OC)c1ccccc1COc1ccn(-c2ccc(Cl)cc2)n1`, the figure is 5.43 µM (active).
Turning to `N#Cc1cc(Br)c(O)c(Br)c1`, the AC50 is 31.2 µM (active).
As for `COP(=S)(OC)Oc1nc(Cl)c(Cl)cc1Cl`, the outcome was inactive.
The same measure, in the same setting: as for `CCCCNC(=O)n1c(NC(=O)OC)nc2ccccc21`, the entry is “inactive”; as for `CC(Oc1ccc(Cl)cc1Cl)C(=O)O` (stereo unspecified), “inactive”.
The same measure, in the same setting: the entry for `O=C(Nc1ccccc1)Nc1ccnc(Cl)c1` is “inactive”; for `CC1=C(C(=O)Nc2ccccc2)SCCO1` it is “inactive”.
Turning to `CCOc1cc(Oc2ccc(C(F)(F)F)cc2Cl)ccc1[N+](=O)[O-]`, the AC50 was 8.23 µM (active).
As for `Fc1ccc(Oc2ccnc3cc(Cl)cc(Cl)c23)cc1`, the concentration at half-maximal activity (AC50) is 25.1 µM (active).
On to `CCCCC(CC)COC(=O)c1ccccc1C(=O)OCC(CC)CCCC` (stereo unspecified), for which the AC50 was 7.36 µM (active).
